The record followed here is ChEMBL document CHEMBL1157539, “Thousands of chemical starting points for antimalarial lead identification” (Nature, 2010).

Molecules are shown by their SMILES. Non-standard residues stand in square brackets, D forms with d. Residues, ends and D or L forms follow the SMILES beside them. *: point of attachment. Butanoyl(4-(4-HOPh)) = O=C(CCCc1ccc(O)cc1)*

Common to all, as to format: functional
In experiment [1] the test system is Plasmodium falciparum. The experiment can be described thus: GSK_TCMDC: Inhibition of Plasmodium falciparum 3D7 in whole red blood cells, using parasite LDH activity as an index of growth. Test compounds present at 2uM.
For experiment [2], the system named is Plasmodium falciparum. In words: GSK_TCMDC: Inhibition of Plasmodium falciparum Dd2 in whole red blood cells, using parasite LDH activity as an index of growth. Test compounds present at 2uM.
Another experiment has as its system HepG2. The experiment can be described thus: GSK_TCMDC: Percent inhibition of human HepG2 cell line. Test compounds present at 10uM.

One may read the Inhibition as how much of the control response was suppressed. A high value points to a strong effect.

As for `NC(=O)c1ccccc1OCC(=O)Nc1cccc(-c2cccc(-c3nc4ccccc4[nH]3)c2)c1`, the Inhibition in the experiment with Plasmodium falciparum [1] came out at 88%; in the experiment on Plasmodium falciparum [2] it was 46%; in the experiment on HepG2 it was 23%.
The matching figures for `Cc1ccc2[nH]c(/C=C/c3cccc4cc[nH]c34)nc2c1`: 100%, 92% and 9%.
Take `COc1ccc(CCn2c(=N)c(C(=O)NCc3ccccc3)cc3c(=O)n4cccc(C)c4nc32)cc1`: the Inhibition in the experiment with Plasmodium falciparum [1] was 100%; in the experiment with Plasmodium falciparum [2], 37%; with HepG2 it was 29%.
As to `Cn1c(=O)c2cc(C(=O)NCCCN3CCCCCC3)sc2c2ccccc21`, the Inhibition in the experiment on Plasmodium falciparum [1] stood at 99%; in the experiment with Plasmodium falciparum [2] it was 99%; with HepG2, 32%.
As to `CC(=O)Nc1ccc2[nH]cc(C3CCN(CC4CCC(NC(=O)/C=C/c5ccccc5Cl)CC4)CC3)c2n1` (configuration not stated), the Inhibition with Plasmodium falciparum [1] was determined as 100%; with Plasmodium falciparum [2] it was 79%; in the experiment with HepG2, 16%.
For `NC1CCN(c2nc(NCCCc3ccc(O)cc3)nc(NCc3ccccc3-c3ccccc3)n2)CC1.O=C(O)C(F)(F)F`, in that order: 100%, 45% and 11%.
As for `CCCCSc1c(CNCCCCCCNCc2ccc3ccccc3c2SCCCC)ccc2ccccc12.CS(=O)(=O)O`, the values for the Inhibition in the experiment with Plasmodium falciparum [1], in the experiment on Plasmodium falciparum [2] and in the experiment with HepG2 were 93%, 62% and 99%, respectively.
Consider `N#CC(CC(=O)c1ccc(Cl)cc1)c1cccc(F)c1` (configuration not stated), for which the Inhibition was determined as 97% in the experiment with Plasmodium falciparum [1], 4% with Plasmodium falciparum [2] and 5% with HepG2.
As for `COc1cc2c(C3CCN(CC4CCN(C(=O)/C=C/c5ccc(Cl)c(Cl)c5)CC4)CC3)c[nH]c2cn1`, the Inhibition in the experiment on Plasmodium falciparum [1] is on record as 100%; in the experiment with Plasmodium falciparum [2], 88%; in the experiment on HepG2, 27%.
The matching figures for `N#Cc1ccc(N[C@@H](CC2CCCCC2)C(=O)NCc2cc(F)c(F)cc2F)c2ccccc12.O=C(O)C(F)(F)F`: 94%, 39% and 12%.
For `CC(C)(C)c1ccc(C(=O)NC2CCC(CCN3CCc4ccc(S(C)(=O)=O)cc4CC3)CC2)cc1C(F)(F)F` (configuration not stated), the Inhibition stood at 88% with Plasmodium falciparum [1], 11% in the experiment with Plasmodium falciparum [2] and 54% in the experiment with HepG2.
With `Cn1nccc1C(=O)NCCNCc1cccc(-c2cccc(-c3nc4cc(C(F)(F)F)ccc4[nH]3)c2)c1.O=C(O)C(F)(F)F`, the Inhibition is reported as 100% with Plasmodium falciparum [1], 99% in the experiment with Plasmodium falciparum [2] and 39% in the experiment on HepG2.
Consider `Cc1cc(NC2CCN(CC3CCCCC3)C2)nc(Nc2ccc(Br)cc2)n1` (configuration not stated), for which the Inhibition with Plasmodium falciparum [1] is listed as 100%; with Plasmodium falciparum [2], 83%; in the experiment on HepG2, 22%.
With `CCCCNC[C@@H](O)[C@H](Cc1ccccc1)NC(=O)c1cc(NCC)cc(N2CCCCS2(=O)=O)c1.Cl`, the Inhibition was determined as 99% in the experiment with Plasmodium falciparum [1], 98% with Plasmodium falciparum [2] and 11% with HepG2.
Consider `Cc1ccc(NC(=O)c2ccc3ncccc3c2)cc1OC1CCN(CCC(C)C)CC1.O=C(O)C(F)(F)F`, for which the Inhibition is 94% in the experiment on Plasmodium falciparum [1], 48% with Plasmodium falciparum [2] and 2% with HepG2.
Turning to `O=C(Nc1cc(C(F)(F)F)ccc1Cl)c1ccc(Cn2cc(Br)cn2)cc1`, the results for the Inhibition in the experiment on Plasmodium falciparum [1], with Plasmodium falciparum [2] and in the experiment with HepG2 were 91%, 67% and 24%, respectively.
In the case of `CC(C)(C)CCN1CCC(CNC(=O)c2cc(-c3cccc(Cl)c3)cs2)C1.O=C(O)C(F)(F)F` (configuration not stated), the Inhibition in the experiment on Plasmodium falciparum [1] is 99%; with Plasmodium falciparum [2], 13%; with HepG2, 50%.
Consider `O=C(NCC(=O)N1CCC[C@H]1C(=O)O)[C@@H](Cc1ccccc1)NC(=O)[C@@H]1CCCN1C(=O)CCCc1ccc(O)cc1` ({Butanoyl(4-(4-HOPh))}-P[dF]GP-OH), for which the Inhibition in the experiment with Plasmodium falciparum [1] came to 81%; in the experiment with Plasmodium falciparum [2], 1%; with HepG2, 1%.
Take `COc1ccc(C=CC(=O)NC(=O)c2ccccc2OC(=O)c2ccccc2)cc1OC`: the results for the Inhibition in the experiment on Plasmodium falciparum [1], in the experiment with Plasmodium falciparum [2] and in the experiment with HepG2 were 87%, 90% and 12%, respectively.
Regarding `CN1CCCN(Cc2cccc(-c3cccc(NC(=O)c4ccc(C#N)cc4)c3)c2)CC1.O=C(O)C(F)(F)F`, the results for the Inhibition in the experiment on Plasmodium falciparum [1], in the experiment with Plasmodium falciparum [2] and with HepG2 were 89%, 4% and 7%, respectively.
Consider `COc1ccccc1N1CCN(CCCCNC(=O)c2ccc(NC(=O)c3ccc(C(F)(F)F)cc3)cc2)CC1`, for which the Inhibition in the experiment with Plasmodium falciparum [1] is 100%; in the experiment on Plasmodium falciparum [2], 37%; in the experiment with HepG2 it was 25%.
`CC1CN(c2cnn(C/C=C/c3ccc(NC(=O)c4ccc(Cl)cc4)cc3)c(=O)c2Cl)CC(C)N1.O=C(O)C(F)(F)F` (configuration not stated): the Inhibition stood at 88% with Plasmodium falciparum [1], 82% with Plasmodium falciparum [2] and 25% with HepG2.
Regarding `O=C(O)C(F)(F)F.c1ccc(CN2CCC(NCc3ccc(-c4cccc(CNC5CCCC5)c4)cc3)CC2)cc1`, the Inhibition was found to be 100% in the experiment with Plasmodium falciparum [1], 100% in the experiment with Plasmodium falciparum [2] and 55% with HepG2.
For the compound `NC1CCN(Cc2ccc(-c3ccc(-c4nc5cc(F)ccc5[nH]4)s3)cc2)C1.O=C(O)C(F)(F)F` (configuration not stated), the values for the Inhibition in the experiment with Plasmodium falciparum [1], in the experiment with Plasmodium falciparum [2] and in the experiment with HepG2 were 100%, 98% and 32%, respectively.
For `COc1ccc(C2CC(=O)C3=C(C2)NC(C)=C(C(=O)OC(C)C)C3c2ccccc2F)cc1OC` (configuration not stated), the Inhibition in the experiment on Plasmodium falciparum [1] is reported as 100%; in the experiment with Plasmodium falciparum [2] it was 99%; in the experiment with HepG2 it was 14%.
As to `Fc1cccc(COc2ccc(Nc3ncnc4sc(C#C[C@H]5CC[C@H](CNCC(F)(F)F)N5)cc34)cc2Cl)c1`, the results for the Inhibition in the experiment on Plasmodium falciparum [1], in the experiment on Plasmodium falciparum [2] and in the experiment on HepG2 were 100%, 51% and 10%, respectively.
As to `CCCCN(CCCC)CCNC(=O)c1ccc(-c2nc3cc(Cl)ccc3[nH]2)c(OCC)c1`, the Inhibition in the experiment with Plasmodium falciparum [1] is reported as 100%; with Plasmodium falciparum [2], 80%; in the experiment on HepG2 it was 0%.
As for `CC(=O)N(C)C1CCN(Cc2cccc(-c3ccc(-c4nc5cc(F)ccc5[nH]4)cc3)c2)C1.O=C(O)C(F)(F)F` (configuration not stated), the values for the Inhibition with Plasmodium falciparum [1], with Plasmodium falciparum [2] and in the experiment on HepG2 were 92%, 19% and 24%, respectively.
As to `O=[N+]([O-])c1cccc(-c2ccc(C=NNc3cc(N4CCCC4)nc(N4CCCC4)n3)o2)c1`, the Inhibition with Plasmodium falciparum [1] amounted to 100%; in the experiment with Plasmodium falciparum [2], 67%; with HepG2 it was 0%.
On to `O=C(NC1CCN(c2ccnc3cc(Cl)ccc23)C1)c1ccc(F)cc1F.O=C(O)C(F)(F)F` (configuration not stated), for which the Inhibition is on record as 100% with Plasmodium falciparum [1], 100% in the experiment with Plasmodium falciparum [2] and 31% with HepG2.
Consider `O=C(N[C@@H](CC1CCCCC1)C(=O)NCc1cccc(C(F)(F)F)c1)c1ccc(O)c(-c2ccc(Cl)c(Cl)c2)c1`, for which the Inhibition in the experiment on Plasmodium falciparum [1] is reported as 98%; with Plasmodium falciparum [2] it was 100%; in the experiment with HepG2 it was 0%.
In the case of `COc1ccc(C2N=C(N)N=C(N)N2OCc2ccccc2)cc1OC.Cl` (configuration not stated), the Inhibition with Plasmodium falciparum [1] turned out to be 95%; in the experiment on Plasmodium falciparum [2], 2%; with HepG2, 1%.
The matching figures for `CCS(=O)(=O)Nc1ccc2[nH]cc(C3CCN(CCC4CCN(C(=O)/C=C/c5ccc(Cl)c(Cl)c5)CC4)CC3)c2c1`: 99%, 94% and 34%.
For `O=C(O)C(F)(F)F.O=S(=O)(NCCN1CCCC1)c1cccc(-c2cccc(CNCc3ccsc3)c2)c1`, in that order: 100%, 55% and 69%.
